Measured values reported in PubChem BioAssay AID703 (NMMLSC, 2007).
Unmarked numbers belong to inactive results. How the calls were made is not given here.

Biological target: Integrin alpha-4 (Homo sapiens) (UniProt P13612)
Test: VLA-4 ligand binding increase, concentration series – cell-based, LDV-FITC binding, flow cytometry, dose response (AID 703)
Settings: Jurkat cells, hits give high values

Chain of Integrin alpha-4 (Homo sapiens) (P13612 whole entry, looked up): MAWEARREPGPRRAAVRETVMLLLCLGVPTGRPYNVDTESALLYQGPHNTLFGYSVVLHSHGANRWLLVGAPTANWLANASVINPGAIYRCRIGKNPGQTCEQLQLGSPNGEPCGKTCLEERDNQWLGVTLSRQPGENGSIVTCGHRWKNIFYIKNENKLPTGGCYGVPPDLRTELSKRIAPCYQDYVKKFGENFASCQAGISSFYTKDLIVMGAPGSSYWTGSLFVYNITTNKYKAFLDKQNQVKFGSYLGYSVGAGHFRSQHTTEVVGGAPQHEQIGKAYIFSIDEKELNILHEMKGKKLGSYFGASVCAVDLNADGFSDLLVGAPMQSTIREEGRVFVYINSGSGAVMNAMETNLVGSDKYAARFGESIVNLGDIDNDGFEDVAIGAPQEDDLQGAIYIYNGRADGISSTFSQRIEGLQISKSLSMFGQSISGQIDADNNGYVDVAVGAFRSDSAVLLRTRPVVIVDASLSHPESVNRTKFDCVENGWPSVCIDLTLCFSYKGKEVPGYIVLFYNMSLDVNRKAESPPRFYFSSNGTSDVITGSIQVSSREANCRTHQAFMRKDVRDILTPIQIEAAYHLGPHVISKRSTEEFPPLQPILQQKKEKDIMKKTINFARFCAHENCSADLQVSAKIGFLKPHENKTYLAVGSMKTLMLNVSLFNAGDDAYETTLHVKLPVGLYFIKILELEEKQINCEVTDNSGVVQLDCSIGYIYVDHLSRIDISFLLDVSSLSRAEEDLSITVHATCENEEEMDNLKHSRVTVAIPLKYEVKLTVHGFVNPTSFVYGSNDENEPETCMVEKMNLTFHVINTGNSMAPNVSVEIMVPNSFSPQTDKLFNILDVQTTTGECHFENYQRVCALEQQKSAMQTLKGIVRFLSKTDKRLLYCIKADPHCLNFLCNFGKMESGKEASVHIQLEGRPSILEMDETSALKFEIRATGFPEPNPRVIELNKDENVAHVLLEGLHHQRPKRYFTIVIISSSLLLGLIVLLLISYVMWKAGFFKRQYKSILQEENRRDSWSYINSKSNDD

Structure (SMILES) | activation at 0 C
CN(C)CCCN1c2ccccc2Sc2ccc(C(F)(F)F)cc21 | 0
N#Cc1c(N2CCCC2)nc(N)c2c(N)nc(N3CCCC3)cc12 | 0
CCCCC[C@H](O)/C=C/[C@H]1C=CC(=O)[C@@H]1C/C=C\CCCC(=O)O | 0
COC(=O)C1CCN(C(=O)NC(C)(C)C)CC1 | 0
